The list is not random: actives were taken first. Their share in the collection is about 11%.
Luciferase inh – Firefly luciferase inhibition profiling of diverse chemical library using quantitative high-throughput screening. Luciferin 4-monooxygenase (Photinus pyralis), P08659. purified P. pyralis luciferase, luminescence, biochemical. Potency, µM (doses to about 115 µM), most hits filed as inhibitors. hit rate 2.5% among 76,000. AID 1347043, 2019; also: % is scaled to controls: 0 for no effect and ±100 for the full control effect; nearly all actives have a fitted effect of over 65% in size
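FLuc 10nM, D-luciferin 10uM, ATP 10uM, Mg acetate 10mM, Tris acetate pH 7.5, Tween/BSA; cpd qHTS; enzyme added last; CCD luminescence.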
3T3 cytotox – Cytotoxic Profiling in NIH 3T3 Cell Line of Diverse Libraries Using Quantitative High-Throughput Screening; NIH 3T3 viability, CellTiter-Glo ATP luminescence, 48-72 h; Potency, µM (series often up to 96.7 µM), inactives show at the top dose activity change, negative = cytotoxicity, hits mostly inhibitors; hit rate 4.3% among 94,000; AID 1345082, 2018; also: % is scaled to controls: 0 for no effect and ±100 for the full control effect; nearly all actives have a fitted effect of over 55% in size
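Mouse fibroblast NIH 3T3 cells, 400 per well, received compound via pintool and were incubated for 48 or 72 hr prior to CellTiter-Glo ATP luminescence measurement.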
HEK cytotox – Cytotoxic Profiling in HEK 293 Cell Line of Diverse Libraries Using Quantitative High-Throughput Screening | HEK 293 viability, ATP luminescence (CellTiter-Glo), 48-72 h | Potency, µM (series often up to 115 µM), inactives show at the highest dose activity change, negative = cytotoxicity, most hits filed as inhibitors | hit rate 6.6% among 94,000 | AID 1345083, 2018; also: % is scaled to controls: 0 for no effect and ±100 for the full control effect; nearly all actives have a fitted effect of over 60% in size
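HEK 293 cells seeded at 250 cells/well were exposed to compound for 48 or 72 hr at 37 degree Celsius. Viability taken as ATP content by CellTiter-Glo luminescence.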
NPR1 antag – Natriuretic polypeptide receptor (hNpr1) antagonism - Primary qHTS. Atrial natriuretic peptide receptor 1 (Homo sapiens), P16066. HEK293 hNpr1 GloSensor cGMP, ANP-stimulated luminescence. Potency, µM (highest dose often 46.3 µM), for inactives: top-dose activity change, negative = inhibition, most hits filed as inhibitors. hit rate 1.6% among 76,000; calls by dose curve; also: % is scaled to controls: 0 for no effect and ±100 for the full control effect; nearly all actives have a fitted effect of over 60% in size
Target sequence (P16066 whole entry, looked up): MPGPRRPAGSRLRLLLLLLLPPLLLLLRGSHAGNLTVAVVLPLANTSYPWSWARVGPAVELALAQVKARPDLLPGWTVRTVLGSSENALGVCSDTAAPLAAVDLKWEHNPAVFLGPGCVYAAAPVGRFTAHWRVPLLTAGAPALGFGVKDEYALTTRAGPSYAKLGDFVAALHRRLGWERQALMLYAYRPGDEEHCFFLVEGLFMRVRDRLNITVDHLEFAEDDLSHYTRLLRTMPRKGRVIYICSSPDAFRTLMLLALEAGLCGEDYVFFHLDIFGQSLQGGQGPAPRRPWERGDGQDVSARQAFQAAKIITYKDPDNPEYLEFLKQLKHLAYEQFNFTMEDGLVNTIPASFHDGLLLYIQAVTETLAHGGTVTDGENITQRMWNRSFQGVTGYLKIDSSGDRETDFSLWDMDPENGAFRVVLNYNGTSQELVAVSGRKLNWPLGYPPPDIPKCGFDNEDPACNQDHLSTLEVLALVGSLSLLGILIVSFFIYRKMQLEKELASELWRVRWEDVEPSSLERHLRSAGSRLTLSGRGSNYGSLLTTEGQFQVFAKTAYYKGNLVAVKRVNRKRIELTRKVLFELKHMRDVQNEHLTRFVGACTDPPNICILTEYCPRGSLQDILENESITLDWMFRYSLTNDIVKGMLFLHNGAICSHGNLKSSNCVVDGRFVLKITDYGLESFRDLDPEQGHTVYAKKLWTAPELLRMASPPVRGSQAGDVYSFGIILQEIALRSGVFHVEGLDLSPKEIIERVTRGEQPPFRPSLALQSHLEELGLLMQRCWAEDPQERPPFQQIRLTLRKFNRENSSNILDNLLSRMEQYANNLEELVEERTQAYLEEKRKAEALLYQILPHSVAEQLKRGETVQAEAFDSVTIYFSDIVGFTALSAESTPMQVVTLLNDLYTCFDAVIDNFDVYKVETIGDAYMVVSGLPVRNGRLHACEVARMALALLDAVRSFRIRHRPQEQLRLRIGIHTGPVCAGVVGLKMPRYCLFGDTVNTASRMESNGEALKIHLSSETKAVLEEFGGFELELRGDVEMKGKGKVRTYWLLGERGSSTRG
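Compound pre-incubated 30 min at room temperature on GloSensor-loaded HEK293 cells stably carrying hNpr1 and the pGS-40F cGMP biosensor. Stimulation uses hNppA at 0.1 nM final; luminescence is taken at baseline and 20 min post-agonist.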
NPR1 antag cnf – Natriuretic polypeptide receptor (hNpr1) antagonism - Confirmation; shares compounds with NPR1 antag; HEK293 hNpr1 cGMP GloSensor luminescence, ANP-stimulated; Potency, µM (top dose mostly 57.6 µM), inactives show top-dose activity change, negative = inhibition, hits mostly inhibitors; hit rate 76% among 1,400; calls by dose curve; also: nearly all actives have a fitted effect of over 70% in size
NPR2 antag – Natriuretic polypeptide receptor (hNpr2) antagonism - Subtype selectivity assay. shares compounds with NPR1 antag. HEK293 hNpr2 GloSensor cGMP luminescence, CNP-stimulated. Potency, µM (highest dose often 57.6 µM), inactives show top-dose activity change, negative = inhibition, actives largely listed as inhibitors. hit rate 67% among 1,400; calls by dose curve; also: nearly all actives have a fitted effect of over 70% in size
FLuc inh counter – Natriuretic polypeptide receptor (hNpr1) antagonism - Confirmation firefly luciferase (FLuc) inhibition counterscreen. Potency, µM (top dose mostly 57.6 µM), inactives show at the top dose activity change, negative = inhibition, hits mostly inhibitors. purified FLuc enzyme, luminescence, Km substrate. hit rate 0.7% among 1,400. shares compounds with NPR1 antag; also: 0% is about no effect
GloSensor ctrl – Natriuretic polypeptide receptor (hNpr1) antagonism - Counterscreen GloSensor control cell line | HEK293 GloSensor cGMP, SNP-stimulated, luminescence | hit rate 69% among 1,400 | Potency, µM (titrated, usually from 57.6 µM), without a hit: at the highest dose activity change, negative = inhibition, hits mostly inhibitors | shares compounds with NPR1 antag; calls by dose curve; also: % is scaled to controls: 0 for no effect and ±100 for the full control effect; nearly all actives have a fitted effect of over 70% in size
* marks the source's active call; other numbers are inactive results; i = inactive; ? = inconclusive; nt = not tested or not shown; [ ] = remark or other dose. Unless noted, calls follow the shape of the dose curve; as a rule, active = well fitted curve in the direction sought with a large enough effect; inconclusive = small, poorly fitted or top-dose-only effect, or another doubt; inactive = no such curve, though single readings can be large; an effect the other way counts as inactive or inconclusive. Potency is read from the fitted curve at half-maximal effect.

SMILES	Luciferase inh	3T3 cytotox	HEK cytotox	NPR1 antag	NPR1 antag cnf	NPR2 antag	FLuc inh counter	GloSensor ctrl
O=S(=O)(N[C@H]1CO[C@H]2[C@@H]1OC[C@@H]2Nc1nccc(-c2cccs2)n1)c1cccs1	i	?	28µM*	10µM*	22µM*	19µM*	0%	15µM*
Cc1cccc(CNC(=O)C2Cn3cccc3C(=O)N2Cc2cccnc2)c1 (stereo not drawn)	i	-5%	i	-3%	nt	nt	nt	nt
CC(=O)Nc1ccc(C(=O)NC2CCN(CCn3nc4n(c3=O)CCCC4)C2)cc1 (stereo not drawn)	nt	i	i	nt	nt	nt	nt	nt
Cc1ccc(C(=O)N2CCc3[nH]nc(C(=O)NCCCc4ccccc4)c3C2)cc1	i	?	?	0%	nt	nt	nt	nt
O=C(NCc1ccc(Cl)cc1)c1cc2n(n1)CC(c1ccc3c(c1)OCO3)OC2 (stereo not drawn)	i	?	?	-27%	nt	nt	nt	nt
Cc1ccccc1-c1cnc2[nH]cc(CC(=O)N3CCCC3)c2c1	i	?	89µM*	3.5µM*	7.9µM*	11µM*	-5%[86.2 µM]	7µM*
N#Cc1ccccc1S(=O)(=O)N[C@H]1CO[C@H]2[C@@H]1OC[C@H]2OC(=O)NC1CCCCC1	i	-24%	-16%	1%	nt	nt	nt	nt
CCC(=O)N1CCN(C2CCN(Cc3ccccn3)C2=O)CC1 (stereo not drawn)	i	-7%	?	2%	nt	nt	nt	nt
COc1ccc(Cl)cc1NC(=O)Cn1c(N2CCC(C)CC2)nc(C)cc1=O	i	?	45µM*	11µM*	19µM*	19µM*	1%	15µM*
COc1ccc(C2(C(=O)N3CCC4(CC3)C(OC)CN4c3cccc(F)c3)CC2)cc1 (stereo not drawn)	i	?	45µM*	11µM*	?	14µM*	2%	-23%
Cc1cn2nc(C(=O)NCCC3=CCCCC3)cc2c(N2CCCC2)n1	i	?	-22%	16%	nt	nt	nt	nt
COC(=O)c1ccc(NC(=O)N2CC(Oc3cccc(-c4nc(C)no4)c3)C2)cc1	i	?	?	13µM*	24µM*	24µM*	-1%	24µM*
COc1cc(OC)c(NC(=O)Cn2c(N(C)Cc3ccccc3)nc(C)cc2=O)cc1Cl	i	?	22µM*	10µM*	22µM*	22µM*	-2%	19µM*
CN1C[C@@H](NC(=O)c2ccc(C(C)(C)C)cc2)C[C@H]1c1nc(-c2ccc3c(c2)OCO3)no1	i	?	?	?	nt	nt	nt	nt
COc1cccc(CN2CCCCCCNC(=O)CC2c2ccccc2)c1 (stereo not drawn)	i	?	?	-29%	nt	nt	nt	nt
CC(C)NC(=O)N[C@H]1CCN2C(=O)c3cc(-c4ccc(F)cc4F)ccc3NC(=O)[C@H]12	i	-28%[174 µM]	?	-6%[70.6 µM]	nt	nt	nt	nt
O=C1c2cnc(-c3ccncc3)nc2OCCN1Cc1ccc(F)cc1F	i	?	?	18µM*	31µM*	25µM*	-2%[86.2 µM]	22µM*
COc1ccc(C(=O)N2CCn3c(nn(-c4ccc(Cl)cc4)c3=O)C2)cc1	nt	-20%	-11%	nt	?	22µM*	0%	27µM*
O=C1COc2ccc(NCCOc3ccccc3)nc2CN1Cc1ccccc1F	i	?	?	22µM*	31µM*	35µM*	3%[86.2 µM]	31µM*
O=C(c1ccc(F)cc1Cl)N1CCC(n2cc(-c3nc(C4CC4)no3)nn2)C1 (stereo not drawn)	i	?	?	16µM*	27µM*	?	-1%	?
CCOC(=O)N1CCC(N(C)CC2CCN(CCc3ccc(F)cc3)CC2)CC1	i	?	?	1%	nt	nt	nt	nt
